Among the data in the supplement of paper PMC6555819 are PBM binding z-score values, retold here.

Holding throughout (assay): PBM binding z-score (relative to random genomic background probes); higher = stronger binding; sequences stand for … in GC…GCGATTGACAGCGTAGAATGAAGG
Assay [1] concerns FXR:RXRa (NR concentration 270 nM, RXRa partner concentration 90 nM). The essentials: (§1)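 Regression normalization was applied to scanned fluorescence from custom Agilent 4×180K protein-binding microarrays. Before scanning, arrays were incubated 1 h with ligand-free nuclear receptor dimers, and binding was detected with antibodies against each partner (one per run). Binding z-scores use the random background probes as reference.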

Assay [2] has as its system LXRa:RXRa (NR concentration 270 nM, RXRa partner concentration 90 nM). The essentials:
as §1

The test system of assay [3] is LXRa homodimer (NR concentration 270 nM). Summed up:
as §1

Assay [4] deals with LXRb:RXRa (NR concentration 270 nM, RXRa partner concentration 90 nM). Summed up:
as §1

The subject of assay [5] is LXRb homodimer (NR concentration 270 nM). Summed up: as §1
Assay [6] concerns PPARa:RXRa (NR concentration 270 nM, RXRa partner concentration 90 nM). The essentials: as §1
Assay [7] deals with PPARg:RXRa (NR concentration 180 nM, RXRa partner concentration 90 nM). Summed up: as §1
The test system of assay [8] is PPARg:RXRa 270nM:90nM, anti-RXR (NR concentration 270 nM, RXRa partner concentration 90 nM). Summed up: as §1
In assay [9] the test system is PPARg:RXRa 30nM:10nM, anti-RXR (NR concentration 30 nM, RXRa partner concentration 10 nM). Summed up:
as §1

In assay [10] the test system is PPARg:RXRa 90nM:30nM, anti-RXR (NR concentration 90 nM, RXRa partner concentration 30 nM). Summed up:
as §1

Assay [11] deals with PPARg:RXRa DBDmut IVT, anti-RXR (DBD mutation: RXRa K156A/R161A, NR concentration 270 nM, RXRa partner concentration 90 nM). Summed up: as §1
The test system of assay [12] is PPARg:RXRa IVT, anti-PPARg (NR concentration 270 nM, RXRa partner concentration 90 nM). The essentials:
as §1

Assay [13] deals with PPARg DBDmut:RXRa IVT, anti-PPARg (DBD mutation: PPARg1 K132A/R137A, NR concentration 270 nM, RXRa partner concentration 90 nM). Summed up:
as §1

Assay [14] concerns PPARg DBDmut IVT, anti-PPARg (DBD mutation: PPARg1 K132A/R137A, NR concentration 270 nM). The essentials:
as §1

Assay [15] deals with PPARg homodimer (NR concentration 180 nM). The essentials: as §1
In assay [16] the test system is PXR:RXRa (NR concentration 270 nM, RXRa partner concentration 90 nM). Summed up: as §1
The test system of assay [17] is PXR homodimer (NR concentration 270 nM). The essentials: as §1
Assay [18] has as its system RARa:RXR (NR concentration 270 nM, RXRa partner concentration 90 nM). Summed up: as §1
Assay [19] has as its system RARa homodimer (NR concentration 270 nM). The essentials: as §1
In assay [20] the test system is RARb:RXRa (NR concentration 270 nM, RXRa partner concentration 90 nM). Summed up: as §1

Regarding TCTTGTAGAACAACAGGAGGTTAAGAAAGATCGA, the PBM binding z-score in assay [1] was 0.0476; in assay [2], 1.07; in assay [3], -0.0587; in [4] it was 0.901; in assay [5], -0.216; in [6], 1.28. Besides, the PBM binding z-score is 0.33 in assay [7]; 1.56 in assay [8]; 2.79 in assay [9]; 2.15 in assay [10]; 2.21 in assay [11]; 0.963 in [12]. Further, the PBM binding z-score in assay [13] turned out to be 0.603; in assay [14], 0.55; in assay [15], 0.00875; in assay [16] it was 0.716; in assay [17], 0.0491; in assay [18] it was 0.961. The PBM binding z-score in [19] was found to be 0.174; in assay [20] it was 0.469.
Turning to GATACAGGGTCTAGGCCAGAGTACGCGTATTGAT, the PBM binding z-score in assay [1] was -0.772; in assay [2], -0.631; in assay [3] it was -0.516; in assay [4], -0.894; in assay [5], -1.47; in [6], -0.516. Besides, the PBM binding z-score is 0.629 in assay [7]; 0.0439 in assay [8]; -0.269 in assay [9]; -0.108 in [10]; -0.37 in [11]; 0.257 in assay [12]. Further, the PBM binding z-score is -1.76 in [13]; -0.427 in assay [14]; -0.543 in assay [15]; -0.687 in assay [16]; -0.433 in [17]; -0.694 in assay [18]. Also, the PBM binding z-score in assay [19] was -0.222; in assay [20] it was 0.0286.
For the sequence CGTCCAAGGTCGGAGAGGTCAGTGAATGCCGAGT, the PBM binding z-score in assay [1] was 2.9; in [2] it was 3.06; in assay [3] it was 1.09; in assay [4] it was 2.53; in [5] it was -0.761; in [6], 3.1. For the same sequence, the PBM binding z-score in assay [7] was 0.524; in [8], 2.01; in [9] it was 0.133; in assay [10] it was 1.16; in [11], 0.725; in assay [12] it was 1.17. The PBM binding z-score is -0.739 in assay [13]; -1.35 in assay [14]; 1.93 in assay [15]; 4.6 in assay [16]; 7.89 in assay [17]; 3.59 in assay [18]. Moreover, the PBM binding z-score in assay [19] stood at 1.21; in assay [20], 3.76.
Take ACTATTATTTGACTTAGGGCAACCGATACGACGC: the PBM binding z-score in assay [1] was found to be 0.71; in assay [2], 0.925; in [3] it was 1.54; in [4], 0.685; in [5], 1.46; in assay [6] it was 0.557. Also, the PBM binding z-score in [7] is 1.15; in [8] it was 0.779; in [9], 0.924; in assay [10], 0.948; in [11], 0.814; in assay [12], 0.633. Also, the PBM binding z-score was determined as 1.79 in assay [13]; 2.46 in assay [14]; 2.16 in [15]; 0.502 in [16]; 1.69 in [17]; 0.728 in assay [18]. Also, the PBM binding z-score in [19] was 3.4; in assay [20], 1.21.
Regarding TCATATAGGTGATACAGGTGAAAGTCGGCATCTA, the PBM binding z-score in [1] is 0.938; in assay [2] it was 1.04; in assay [3] it was 0.153; in assay [4], 0.984; in assay [5] it was -0.0198; in [6], 2.33. In addition, the PBM binding z-score in assay [7] stood at 1.96; in [8], 2.94; in [9], 3.85; in [10] it was 3.55; in assay [11] it was 4.78; in assay [12], 4.31. Besides, the PBM binding z-score in [13] amounted to 1.81; in [14], 1.2; in assay [15], 1.4; in assay [16], 0.783; in [17], 0.342; in assay [18], 0.978. The results for the PBM binding z-score in assay [19] and in assay [20] were 1.22 and 0.996, respectively.
As to TTGCCTAGGTCATGCGGGCCAGTATAGTGTCGGC, the PBM binding z-score was 4.05 in [1]; 2.72 in assay [2]; 0.0559 in assay [3]; 1.52 in [4]; -0.792 in assay [5]; 3.42 in assay [6]. Besides, the PBM binding z-score in assay [7] was 2.01; in assay [8] it was 2.28; in assay [9] it was -0.182; in assay [10], 1.06; in [11], 1.47; in assay [12] it was 2.82. In addition, the PBM binding z-score in [13] was 0.433; in [14], -0.575; in [15], 0.753; in assay [16], 1.39; in [17], -0.692; in [18] it was 2.31. Besides, the PBM binding z-score in assay [19] is -0.448; in [20] it was 3.82.
Turning to CGAACGAGGGCATGAGTTTATAGCAAATGCCGAT, the PBM binding z-score in assay [1] was 0.448; in assay [2], 0.306; in assay [3], -0.244; in assay [4] it was 0.294; in assay [5], -1.03; in assay [6] it was 1.43. Besides, the PBM binding z-score in [7] was 1.45; in assay [8] it was 1.38; in [9], 0.138; in assay [10] it was 0.962; in assay [11] it was 3.26; in assay [12] it was 2.5. Also, the PBM binding z-score in [13] is 0.366; in assay [14], -0.357; in assay [15], 0.413; in assay [16], 1.65; in [17], 1.18; in assay [18] it was 0.678. Besides, the PBM binding z-score in assay [19] was -0.149; in [20], 2.11.
